Inconclusive results are not listed. Calls of active or inactive are those of the source. Rule for the calls, unless noted: active = hit-call score of the fitted dose curve at least 0.9, where 1 is the maximum; inconclusive = response in the unintended direction; inactive = score below 0.9.
How the values were obtained:
[1] = Tanguay_ZF_120hpf_TRUN_legacy: (Legacy) Oregon State University Tanguay Lab 120 Hour Post-fertilization zebrafish Assay for Truncated Body (AID 2283655)
How it was run: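 Single dechorionated zebrafish embryos received test chemical from 6 hpf in 0.64% DMSO, kept at 28C. At 120 hpf, brightfield inspection noted any truncated body.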

[2] = Tanguay_ZF_120hpf_NC_legacy: (Legacy) Oregon State University Tanguay Lab 120 Hour Post-fertilization zebrafish Assay for Notochord and Tail Malformation (AID 2283656)
How it was run: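 Binary notochord-distortion calls, made by brightfield inspection, form the read-out; activity is fitted in the positive direction against DMSO. Exposure ran statically from 6 to 120 hpf at 28C with 0.64% DMSO.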

[3] = read-out: ABC Transporter (ABCB1), ABCB1 (gene 5243); assay: CLD_ABCB1_6hr: CellzDirect (CLD) Gene Expression Assay for ABC Transporter (ABCB1) at 6 hours (AID 2283659);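 note: hits raise ABCB1 transcript above the DMSO vehicle baseline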
How it was run: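 ABCB1 transcript measured by quantitative nuclease protection assay, chemiluminescent read-out, 6 h after dosing human hepatocyte cultures (0.2% DMSO vehicle, daily redosing). Activity fitted as increase over DMSO baseline; cytotoxicity flagged by phase-contrast morphology.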

[4] = read-out: Broad substrate specificity ATP-binding cassette transporter ABCG2 (Homo sapiens) (UniProt Q9UNQ0); assay: CLD_ABCG2_6hr: CellzDirect (CLD) Gene Expression Assay for ABC Transporter (ABCG2) at 6 hours (AID 2283660)
How it was run: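 ABCG2 mRNA induction measured by qNPA chemiluminescence in human primary hepatocyte cultures, 6 h post-dose. Chemicals tested at several concentrations against a 0.2% DMSO vehicle; positive-direction fit relative to DMSO.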

[5] = tested on: Thyroperoxidase (TPO), gene 54314; assay: CCTE_Simmons_AUR_rTPO: CCTE's Amplex UltraRed Assay for Thyroperoxidase (TPO) Inhibition, Simmons Lab (AID 2283662);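 for AC50: potency for loss of signal meaning inhibition of peroxidase activity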
How it was run: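 Cell-free peroxidase activity assay using rat thyroid gland microsomes with excess H2O2 (300 uM) and 25 uM Amplex UltraRed. Compounds tested from 5 nM to 87.5 uM; fluorescence measured after 30 min at 37C, analysed relative to DMSO baseline.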

[6] = read-out: xenobiotic metabolism (CYP1A2), CYP1A2 (gene 1544); assay: CLD_CYP1A2_6hr: CellzDirect (CLD) Gene Expression Assay for xenobiotic metabolism (CYP1A2) at 6 hours (AID 2283663);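 for AC50: potency is for induction meaning a rise in mRNA above DMSO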
How it was run: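 mRNA levels quantified by quantitative nuclease protection assay with chemiluminescence, 6 h after dosing human primary hepatocyte cultures (two donors) across several concentrations, vehicle 0.2% DMSO. Induction fitted upward versus DMSO; phase-contrast cytotoxicity annotated.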

[7] = read-out: xenobiotic metabolism (CYP2C9), CYP2C9 (gene 1559); assay: CLD_CYP2C9_6hr: CellzDirect (CLD) Gene Expression Assay for xenobiotic metabolism (CYP2C9) at 6 hours (AID 2283664)
How it was run: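 Readout is qNPA chemiluminescence of CYP2C9 mRNA, taken 6 h after dosing of cultured human liver primary cells at several concentrations. Activity is the increase over 0.2% DMSO baseline. Morphology-based cytotoxicity flagged yes/no.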

[8] = read-out: alkyl and aryl transferase (GSTA2), GSTA2 (gene 2939); assay: CLD_GSTA2_6hr: CellzDirect (CLD) Gene Expression Assay for alkyl and aryl transferase (GSTA2) at 6 hours (AID 2283666)
How it was run: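 GSTA2 transcript induction at 6 h, quantified by nuclease protection (qNPA) with chemiluminescent detection, in human liver primary hepatocytes exposed to several compound concentrations with 0.2% DMSO as baseline; phase-contrast morphology annotated apparent cytotoxicity.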

[9] = Tanguay_ZF_120hpf_TR_legacy: (Legacy) Oregon State University Tanguay Lab 120 Hour Post-fertilization zebrafish Assay for Touch Response (AID 2283667)
How it was run: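 Readout is presence or absence of touch response in 120 hpf zebrafish larvae, assessed by brightfield observation after continuous static exposure at 28C. Final vehicle was 0.64% (vol/vol) DMSO.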

[10] = CLD_ACTIN_24hr: CellzDirect (CLD) Gene Expression Assay for Baseline Control (Actin) at 24 hours (AID 2283670)
How it was run: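 This 24 h qNPA (S1 nuclease protection, chemiluminescence) actin transcript readout in cultured human liver primary cells serves as baseline control. Signal is fitted upward relative to 0.2% DMSO; chemicals tested at multiple concentrations across two donor preparations.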

[11] = read-out: glucuronosyltransferase (UGT1A1), UGT1A1 (gene 54658); assay: CLD_UGT1A1_6hr: CellzDirect (CLD) Gene Expression Assay for glucuronosyltransferase (UGT1A1) at 6 hours (AID 2283672)
How it was run: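 UGT1A1 mRNA induction, read by quantitative nuclease protection assay, 6 h after dosing primary human hepatocytes (two donors, 0.2% DMSO vehicle). Gain of signal fitted relative to vehicle.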

[12] = read-out: Cytochrome P450 2C19 (Homo sapiens) (UniProt P33261); assay: CLD_CYP2C19_6hr: CellzDirect (CLD) Gene Expression Assay for xenobiotic metabolism (CYP2C19) at 6 hours (AID 2283678)
How it was run: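 CYP2C19 transcript induction was quantified by quantitative nuclease protection assay with chemiluminescent read-out, 6 h after dosing. Cells were primary human hepatocytes from two donor preparations, given fresh dosing solutions daily in 0.2% DMSO vehicle. Activity was relative to DMSO.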

[13] = read-out: matrix metalloproteinase-1 (MMP1), MMP1 (gene 4312); assay: LTEA_HepaRG_MMP1: Life Technologies and Expression Analysis (LTEA) Assay for matrix metalloproteinase-1 (MMP1) using HepaRG (AID 2283658; active = hit-call score of the fitted dose curve at least 0.9, where 1 is the maximum; inactive = score below 0.9); settings: mRNA level, 48 h; actives raise or lower the signal
How it was run: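 In this screen, human liver HepaRG cultures receive each chemical in duplicate for 48 h (top 100 uM, 0.5% DMSO). MMP1 expression is then quantified by TaqMan qRT-PCR with ACTB/GAPDH/POLR2A normalization.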

[14] = read-out: Cytochrome P450 2B6 (Homo sapiens) (UniProt P20813); assay: CLD_CYP2B6_6hr: CellzDirect (CLD) Gene Expression Assay for xenobiotic metabolism (CYP2B6) at 6 hours (AID 2283677);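 note: actives raise CYP2B6 transcript above DMSO baseline so AC50 marks an inducer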
How it was run: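 CYP2B6 transcript levels, read by chemiluminescent qNPA, were fitted for increase versus DMSO baseline; cultured human liver hepatocytes from two donor preparations were harvested 6 h after exposure to test chemicals at multiple concentrations.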

[15] = read-out: xenobiotic metabolism (CYP1A1), CYP1A1 (gene 1543); assay: CLD_CYP1A1_24hr: CellzDirect (CLD) Gene Expression Assay for xenobiotic metabolism (CYP1A1) at 24 hours (AID 2283673);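 note: CYP1A1 mRNA level by quantitative nuclease protection with chemiluminescence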
How it was run: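 Transcript levels were read at 24 h by qNPA chemiluminescence in human liver primary cells. Cells got daily fresh dosing at multiple concentrations (vehicle 0.2% DMSO). Induction fitted upward against DMSO; phase-contrast cytotoxicity annotated.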

[16] = read-out: ABC Transporter (ABCB11), ABCB11 (gene 8647); assay: CLD_ABCB11_24hr: CellzDirect (CLD) Gene Expression Assay for ABC Transporter (ABCB11) at 24 hours (AID 2283674; active = hit-call score of the fitted dose curve at least 0.9, where 1 is the maximum; inactive = score below 0.9)
How it was run: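 ABCB11 transcript was quantified by qNPA chemiluminescence in cultured human liver hepatocytes 24 hours after dosing. Fresh dosing solutions were applied on consecutive days, against a 0.2% DMSO vehicle. Cytotoxicity was noted by phase-contrast morphology.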

[17] = read-out: ABC Transporter (ABCB11), ABCB11 (gene 8647); assay: CLD_ABCB11_6hr: CellzDirect (CLD) Gene Expression Assay for ABC Transporter (ABCB11) at 6 hours (AID 2283675);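 note: hits raise ABCB11 mRNA level so AC50 marks induction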
How it was run: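 Read-out was ABCB11 mRNA gain of signal by quantitative nuclease protection assay, relative to 0.2% DMSO vehicle, 6 h post-dose. Cells were primary human hepatocytes from two donors, treated across multiple concentrations; phase-contrast cytotoxicity noted yes/no.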

[18] = CLD_ACTIN_6hr: CellzDirect (CLD) Gene Expression Assay for Baseline Control (Actin) at 6 hours (AID 2283676);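 note: active means increased actin mRNA relative to DMSO vehicle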
How it was run: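 Baseline actin transcript level measured by qNPA (S1 nuclease protection, chemiluminescence) in human hepatocyte cultures 6 h after chemical exposure; 0.2% DMSO vehicle as reference, cytotoxicity noted from morphology.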

[19] = read-out: sulfotransferase (SULT2A), SULT2A1 (gene 6822); assay: CLD_SULT2A_6hr: CellzDirect (CLD) Gene Expression Assay for sulfotransferase (SULT2A) at 6 hours (AID 2283669);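 note: hits raise transcript level above the DMSO vehicle baseline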
How it was run: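 Measured 6 h after dosing, SULT2A1 mRNA in human hepatocyte lysates was quantified by S1 nuclease protection with chemiluminescent detection. Increases fitted against 0.2% DMSO vehicle baseline; phase-contrast cytotoxicity recorded yes/no.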

[20] = read-out: xenobiotic metabolism (CYP1A1), CYP1A1 (gene 1543); assay: CLD_CYP1A1_6hr: CellzDirect (CLD) Gene Expression Assay for xenobiotic metabolism (CYP1A1) at 6 hours (AID 2283661)
How it was run: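 Read-out 6 h post-dose: qNPA chemiluminescent quantitation of transcript induction against 0.2% DMSO. Cells were cultured primary human hepatocytes from two separate donor preparations; phase-contrast morphology annotated apparent cytotoxicity.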

Measured: AC50

Cytochrome P450 2C19 (Homo sapiens), sequence (P33261 whole entry, looked up): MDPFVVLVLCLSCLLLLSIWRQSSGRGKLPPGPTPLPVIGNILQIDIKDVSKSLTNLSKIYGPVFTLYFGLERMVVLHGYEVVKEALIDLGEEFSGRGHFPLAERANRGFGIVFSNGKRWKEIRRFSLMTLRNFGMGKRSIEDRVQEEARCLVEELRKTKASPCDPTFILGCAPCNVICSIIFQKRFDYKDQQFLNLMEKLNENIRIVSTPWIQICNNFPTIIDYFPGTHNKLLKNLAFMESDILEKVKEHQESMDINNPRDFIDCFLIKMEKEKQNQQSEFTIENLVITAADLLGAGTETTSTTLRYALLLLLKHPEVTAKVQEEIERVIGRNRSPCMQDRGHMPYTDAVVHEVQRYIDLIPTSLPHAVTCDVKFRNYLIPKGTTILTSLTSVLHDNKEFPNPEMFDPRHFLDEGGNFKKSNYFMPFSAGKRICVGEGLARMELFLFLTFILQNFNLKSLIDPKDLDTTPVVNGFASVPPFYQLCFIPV
Broad substrate specificity ATP-binding cassette transporter ABCG2 (Homo sapiens), sequence (Q9UNQ0 whole entry, looked up): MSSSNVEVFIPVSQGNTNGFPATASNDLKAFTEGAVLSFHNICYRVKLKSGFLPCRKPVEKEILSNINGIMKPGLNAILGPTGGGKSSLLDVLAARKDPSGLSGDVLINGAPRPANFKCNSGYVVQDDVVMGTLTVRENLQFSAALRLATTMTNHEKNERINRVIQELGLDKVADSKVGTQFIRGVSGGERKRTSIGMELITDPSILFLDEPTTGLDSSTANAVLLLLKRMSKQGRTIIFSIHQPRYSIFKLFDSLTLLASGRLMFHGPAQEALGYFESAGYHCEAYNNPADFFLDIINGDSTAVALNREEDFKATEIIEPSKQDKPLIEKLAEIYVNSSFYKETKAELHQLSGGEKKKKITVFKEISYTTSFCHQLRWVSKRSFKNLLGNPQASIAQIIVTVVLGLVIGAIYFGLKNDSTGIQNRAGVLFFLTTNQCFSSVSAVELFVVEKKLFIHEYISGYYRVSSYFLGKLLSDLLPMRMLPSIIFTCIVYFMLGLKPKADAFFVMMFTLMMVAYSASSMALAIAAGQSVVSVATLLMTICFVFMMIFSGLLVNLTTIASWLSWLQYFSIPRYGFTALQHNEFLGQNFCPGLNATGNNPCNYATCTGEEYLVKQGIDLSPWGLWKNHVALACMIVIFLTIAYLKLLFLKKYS

O=c1ccc(=O)[nH][nH]1
inactive: [1] | [3] | [4] | [5] | [6] | [7] | [8] | [9] | [10] | [11] | [12]
active: [2] 41.6 µM

CNC(=O)Oc1cccc2c1OC(C)(C)O2
inactive: [1] | [2] | [13] | [3] | [8] | [9] | [10] | [11]
active: [6] 3.97 µM | [14] 2.74 µM

CCc1cccc(C)c1N(C(=O)CCl)C(C)COC (stereo not drawn)
inactive: [1] | [2] | [3] | [4] | [6] | [8] | [9] | [10] | [11]
active: [15] 4.65 µM | [14] 0.596 µM

CCOP(=S)(OCC)SCCSCC
inactive: [1] | [2] | [3] | [4] | [9] | [10] | [11] | [16] | [17] | [18] | [12]
active: [6] 3.97 µM | [15] 2.7 µM | [14] 14.1 µM

CCOP(=S)(OCC)Oc1ccc2c(C)c(Cl)c(=O)oc2c1
inactive: [1] | [2] | [13] | [3] | [4] | [7] | [8] | [9] | [10] | [11] | [16]
active: [5] 38.5 µM | [14] 1.44 µM

N#CSCSC#N
active: [5] 2.75 µM
inactive: [1] | [2] | [3] | [4] | [6] | [7] | [8] | [19] | [10] | [11] | [15] | [16] | [14]

Cc1ccn2nc(S(=O)(=O)Nc3c(F)cccc3F)nc2n1
inactive: [1] | [2] | [3] | [4] | [20] | [6] | [7] | [9] | [10] | [11] | [15] | [14]

CC(C)N(C(=O)SCC(Cl)=C(Cl)Cl)C(C)C
active: [14] 5.4 µM
inactive: [1] | [2] | [3] | [4] | [6] | [7] | [8] | [9] | [19] | [11] | [12]
